Source: PubChem BioAssay AID1159580 (chemical genetic matrix, 2015)
Out of some 5,500 compounds screened, about 2,000 (36%) were called active. Inconclusive results (about 18%) are left out. Cut-off read from the data, not from the text of the source: active = normalized growth mostly below about 0.91 (no sharp cut-off); inconclusive = no clear call, values can overlap the other calls; inactive = mostly above about 0.92. Some of the results follow.

Experiment: chemical genetic growth profiling, strain panel (AID 1159580);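 note: tested at 20 µM; growth read once vehicle control cultures reached saturation at 30 °C; 1 = growth at the plate median or of vehicle wells; lower values mean less growth of the strain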
Details: growth OD
[1] = S. cerevisiae deletion strains, locus YAL013W, strain DEP1, hits give low values
[2] = S. cerevisiae deletion strains, locus YBR229C, strain ROT2, hits give low values
[3] = S. cerevisiae deletion strains, locus YDL101C, strain DUN1, hits give low values
[4] = S. cerevisiae deletion strains, locus YDR150W, strain NUM1, hits give low values
[5] = S. cerevisiae deletion strains, locus YEL061C, strain CIN8, hits give low values
[6] = S. cerevisiae deletion strains, locus YGR078C, strain PAC10, hits give low values
[7] = S. cerevisiae deletion strains, locus YHR030C, strain SLT2, hits give low values
[8] = S. cerevisiae deletion strains, locus YHR087W, strain rtc3, hits give low values
[9] = S. cerevisiae deletion strains, locus YJL187C, strain SWE1, hits give low values
[10] = S. cerevisiae deletion strains, locus YJR043C, strain POL32, hits give low values
[11] = S. cerevisiae deletion strains, locus YJR075W, strain HOC1, hits give low values
[12] = S. cerevisiae deletion strains, locus YKL190W, strain CNB1, hits give low values
[13] = S. cerevisiae deletion strains, locus YLR039C, strain RIC1, hits give low values
[14] = S. cerevisiae deletion strains, locus YLR058C, strain SHM2 (second series), hits give low values
[15] = S. cerevisiae deletion strains, locus YLR085C, strain ARP6, hits give low values
[16] = S. cerevisiae deletion strains, locus YLR262C, strain YPT6, hits give low values
[17] = S. cerevisiae deletion strains, locus YML094W, strain GIM5, hits give low values
[18] = S. cerevisiae deletion strains, locus YMR219W, strain ESC1, hits give low values
[19] = S. cerevisiae deletion strains, locus YMR263W, strain SAP30, hits give low values
[20] = S. cerevisiae deletion strains, locus YNL153C, strain GIM3, hits give low values
[21] = S. cerevisiae deletion strains, locus YNL298W, strain CLA4 (second series), hits give low values
[22] = S. cerevisiae deletion strains, locus YNL322C, strain KRE1, hits give low values
[23] = S. cerevisiae deletion strains, locus YNR030W, strain Alg12, hits give low values
[24] = S. cerevisiae deletion strains, locus YOL006C, strain TOP1, hits give low values
[25] = S. cerevisiae deletion strains, locus YPL055C, strain LGE1, hits give low values
[26] = S. cerevisiae deletion strains, locus YPL241C, strain CIN2, hits give low values
[27] = S. cerevisiae deletion strains, locus YPR135W, strain CTF4, hits give low values
[28] = S. cerevisiae strains, strain wild type, hits give low values
[29] = S. cerevisiae deletion strains, locus YCL061C, strain MRC1, hits give low values

Measured: normalized growth

CSc1ncc(C#N)c2nc(-c3ccc(N(C)C)cc3)nn12
inactive: [1] 1.01 | [2] 0.991 | [3] 0.974 | [4] 0.966 | [5] 1 | [6] 0.983 | S. cerevisiae deletion strains, locus YGR229C, strain SMI1, hits give low values 1 | [7] 1 | [8] 1.05 | [9] 1.01 | [10] 0.975 | [11] 0.994 | [12] 1.01 | [13] 1.08 | [14] 1.02 | [15] 1.02 | [16] 1.09 | [17] 1.05 | [18] 1.01 | [19] 1.01 | [20] 0.985 | [21] 1.04 | [22] 1 | [23] 1.03 | [24] 1.04 | [25] 1.01 | [26] 1.01 | [27] 0.968 | [28] 1

O=S(=O)(Oc1ccc(OCc2ccccc2)cc1)c1cc(Cl)cc(Cl)c1
inactive: [1] 1.01 | [2] 1.01 | [29] 1.01 | [3] 0.987 | [4] 1 | [5] 0.959 | [6] 1 | [7] 0.881 | [8] 0.983 | [9] 1 | [10] 1.01 | [11] 1.01 | [13] 1.01 | [14] 1.01 | [15] 0.943 | [16] 0.985 | [17] 0.966 | [18] 0.993 | [19] 1.01 | [20] 0.998 | [21] 1.01 | [22] 1 | [23] 0.998 | [24] 0.779 | [25] 0.969 | [26] 1 | [27] 0.988 | [28] 1

Fc1cc(F)cc(COc2cc(Cl)cc(Cl)c2)c1
active: [7] 0.522 | [26] 0.832
inactive: [1] 1 | [2] 0.987 | [29] 0.96 | [3] 1.01 | S. cerevisiae deletion strains, locus YDL134C, strain PPH21, hits give low values 0.992 | [4] 0.885 | [5] 1.01 | [6] 0.96 | [8] 0.959 | [9] 0.968 | [10] 0.985 | [11] 0.913 | [12] 0.967 | [13] 1.01 | [14] 0.972 | [15] 0.822 | [16] 0.943 | [17] 1.01 | [18] 0.984 | [19] 0.97 | S. cerevisiae deletion strains, locus YMR307W, strain GAS1, hits give low values 0.739 | [20] 1 | [21] 0.919 | [22] 0.987 | [23] 0.928 | [24] 0.8 | [25] 0.922 | [27] 0.886 | [28] 0.96
